# Inconclusive results are not listed. Calls of active or inactive are those of the source. Calls follow the shape of the full dose curve. Non-standard residues stand in square brackets, D forms with d. Residues, ends and D or L forms follow the SMILES beside them. *: point of attachment. Nva = CCC[C@H](N)C(=O)O; Cbz = O=C(OCc1ccccc1)*
# Assays:
# [1] = qHTS drug screen for cell cycle checkpoint inhibitors in PARPi-resistant BRCA-mutant ovarian cancer cell lines. (AID 1963452); details: PEO1/OlaR viability, CellTiter-Glo luminescence, 96 h; for Z-AUC: stronger effect = lower value
# Outline: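 PEO1, PEO4 and PEO1/OlaR ovarian cancer cells, 600 per well, exposed 96 h at 37C to a dilution series. Viability read by CellTiter-Glo luminescence, normalized to DMSO and empty wells; activity summarized as Z-AUC.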
# [2] = qHTS for identification of novel therapeutic agents for treatment of microphthalmiaassociated transcription factor (MiT) renal cell carcinoma (RCC) (AID 1963991); details: CellTiter-Glo, 48 h; for z-score: stronger effect = lower value; for Potency: active = Z-AUC below -0.8 in all three lines
# Outline: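 Three TFE3-fusion RCC cell lines (UOK109, UOK124, UOK145), 500 cells/well, were exposed to the 1912-compound MIPE 4.0 library for 48 hours at 37 C. Viability was read by CellTiter-Glo luminescence, normalised to DMSO (100%) and empty wells (0%), with 11-concentration curve fits.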
# [3] = measured here: PEO1 parental Z-AUC
# [4] = TFE3-RCC UOK109 viability, measured here: UOK109 Z-AUC
# [5] = TFE3-RCC viability, measured here: UOK124 Z-AUC
# [6] = TFE3-RCC viability, measured here: UOK145 Z-AUC
# Potency is read from the fitted curve at half-maximal effect.
Structure (SMILES),Z-AUC [1],"Z-AUC [1, 3]",Z-AUC ([1]; measured here: PEO4 Z-AUC),"z-score [2, 4]","z-score [2, 5]","z-score [2, 6]",Potency [1],Potency ([2]; TFE3-RCC UOK109 viability)
CC(=O)O[C@H]1C[C@@H]2CC[C@H]3[C@H]4C[C@H]([N+]5(C)CCCCC5)[C@@H](OC(C)=O)[C@@]4(C)CC[C@@H]3[C@@]2(C)C[C@H]1[N+]1(C)CCCCC1,0.98 (inactive),1.06,1.25,0.763,0.611,-1.4,,
COc1ccc(S(=O)(=O)Nc2cccnc2Nc2ccc(O)cc2)cc1,,-1.73,-1.84,-0.858,-1.8,-1.74,1380 nM (active),132 nM (active)
C[C@@H]1CC[C@@]2(OC1)OC1CC3C4CC=C5CC(O)CCC5(C)C4CCC3(C)C1[C@@H]2C (some centres not stated),0.426 (inactive),0.314,0.526,0.586,0.304,0.634,,
N#Cc1c(NC(=O)c2cccc3ccccc23)sc2c1CCCC2,-0.477 (inactive),-0.695,-0.753,-1.37,-1.52,-1.31,,833 nM (active)
CCC[C@@H](C=O)NC(=O)[C@H](CC(C)C)NC(=O)[C@H](CC(C)C)NC(=O)OCc1ccccc1 (Cbz-Leu-Leu-[Nva]-aldehyde),-1.63 (inactive),-1.42,-1.86,-1.03,-2.77,-1.34,,4180 nM (active)
Cn1cc(-c2ccc3ncc(Cc4ccc5ncccc5c4)n3n2)cn1,0.547 (inactive),0.877,0.786,-0.236,0.125,-0.113,,
Nc1ccn(C2CO[C@H](CO)O2)c(=O)n1 (some centres not stated),0.13 (inactive),0.905,0.884,1.41,1.05,1.04,,
Cc1cc(Nc2ncc3c(n2)N(C)C(=O)N(c2cc(NC(=O)c4cccc(C(F)(F)F)c4)ccc2C)C3)n(C)n1,-1.62 (inactive),-1.69,-1.33,-1.56,-1.08,-2.15,,264 nM (active)

# Source: PubChem BioAssay (NCATS)
